Compound activity deposited in PubChem BioAssay by several laboratories.
Anthrax LF prot: anthrax lethal factor protease inhibition; P15917; multiplex microsphere protease cleavage assay, LF; inhibition, % at 10 µM; 0.12% of 360,000 active; AID 588501
Target sequence (P15917 whole entry, looked up): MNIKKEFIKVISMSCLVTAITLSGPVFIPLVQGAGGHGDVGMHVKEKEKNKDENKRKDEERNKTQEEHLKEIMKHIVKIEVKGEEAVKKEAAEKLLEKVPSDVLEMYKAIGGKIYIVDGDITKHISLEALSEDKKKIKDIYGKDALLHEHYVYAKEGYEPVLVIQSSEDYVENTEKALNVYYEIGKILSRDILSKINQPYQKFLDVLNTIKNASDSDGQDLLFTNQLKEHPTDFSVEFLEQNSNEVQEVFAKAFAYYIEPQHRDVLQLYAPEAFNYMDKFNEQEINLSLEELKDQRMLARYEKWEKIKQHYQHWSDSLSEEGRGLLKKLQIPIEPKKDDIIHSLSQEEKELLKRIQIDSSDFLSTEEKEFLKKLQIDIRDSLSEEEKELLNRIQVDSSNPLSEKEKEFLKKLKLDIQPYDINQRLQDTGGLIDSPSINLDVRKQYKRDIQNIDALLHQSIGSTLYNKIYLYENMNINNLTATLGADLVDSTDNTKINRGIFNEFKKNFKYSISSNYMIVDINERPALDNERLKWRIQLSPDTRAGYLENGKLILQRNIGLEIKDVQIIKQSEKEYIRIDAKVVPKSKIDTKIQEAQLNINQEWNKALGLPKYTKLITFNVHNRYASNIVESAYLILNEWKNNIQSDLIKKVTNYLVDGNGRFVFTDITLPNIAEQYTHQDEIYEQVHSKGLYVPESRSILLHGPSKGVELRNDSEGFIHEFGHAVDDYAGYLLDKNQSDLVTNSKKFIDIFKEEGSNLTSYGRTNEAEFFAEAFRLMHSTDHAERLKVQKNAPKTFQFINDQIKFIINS
BoNT-A LC inh2: inhibitors of Botulinum neurotoxin A light chain protease; multiplex microsphere protease substrate cleavage, flow cytometry; inhibition, % at 10 µM; 0.17% of 360,000 active; AID 588499
Bead autofluor: compound fluorescence in toxin protease inhibitor counterscreen; compound autofluorescence counterscreen, microsphere flow cytometry; active compounds read high; fluorescence intensity (no concentration beside the values); 3.1% of 360,000 active; in the data active = fluorescence intensity above about 16000; inconclusive = no clear call, values can overlap the other calls
BoNT-F LC inh: BoNT F light chain protease inhibition. Multiplex microsphere protease cleavage assay, flow cytometry. inhibition, % at 10 µM. 0.22% of 360,000 active. AID 588497; in the data active = inhibition above about 35%, passing the limit was not always enough; inconclusive = no clear call, values can overlap the other calls
GDH-TPI inh: counter-screen for M. tuberculosis FBA inhibitors: GDH-TPI coupled enzymes. GDH-TPI coupled enzyme counterscreen, NADH absorbance. AID 588335. 1.2% of 360,000 active. inhibition, % at 4.8 µM; in the data active = inhibition above about 30%
FBA Mtb inh: inhibitors of M. tuberculosis fructose-bisphosphate aldolase; 2.3% of 360,000 active; P9WQA3; purified M. tuberculosis FBA, fluorescence read-out; inhibition, % at 1 µM; in the data active = inhibition above about 27%
Of the large screens only hits and unclear results are named; the others gave an inactive call. In the library only some 6.7% were active in any assay of this set; here they are far more common. Rule as the data show it, unless noted: active = inhibition above about 30%; inconclusive = no clear call, values can overlap the other calls; inactive = below that.

Cc1ccc(NC(=O)COc2nc(C)cs2)cc1	Bead autofluor 16659
CC12CCC(C(=O)NCCN3CCCCC3)(CC1=O)C2(C)C (stereo not drawn)	none
Cc1ccc(NC(=O)/C(C#N)=N/Nc2ccc(C(=O)O)cc2)c(C)c1	GDH-TPI inh 58
CCN1C(=O)/C(=C/N2CCc3ccccc3C2)SC1=S	Bead autofluor 16177, BoNT-F LC inh inconclusive
COc1cccc2c(=O)ccoc12	none
CCCCNC(=O)c1ccc(CS(=O)(=O)c2cccc(C(F)(F)F)c2)o1	Bead autofluor 21163
O=C(O)CCSc1nc2ccccc2s1	Bead autofluor 22416
Cc1ccc(S(=O)(=O)CC(O)CN2CCCC2=O)cc1 (stereo not drawn)	none
COc1ccccc1COCC(O)CNCC1(N2CCCCC2)CCCCC1 (stereo not drawn)	Bead autofluor 22309
CC1Oc2ccccc2N(CC(=O)NCCc2ccccc2)C1=O (stereo not drawn)	Bead autofluor 26874
Nc1c(C(=O)Nc2ccccc2)c2nc3ccccc3nc2n1CCCN1CCOCC1	none (no result: Anthrax LF prot, BoNT-A LC inh2, Bead autofluor, BoNT-F LC inh)
Cc1nc2ccccc2c(=O)n1NC(=O)c1ccco1	none
COc1ccc(/C=C2/SC(=O)N(NS(=O)(=O)c3ccccc3)C2=S)cc1OC	Bead autofluor 21520
Cc1cccc(C(=O)NCCc2nnc(SCC(=O)Nc3nc(C)cs3)n2C)c1	BoNT-A LC inh2 inconclusive, Bead autofluor 16360
Cc1ccc(C(=O)/C=C\NCc2ccccc2)cc1	none
Cc1nc2c(ncn2-c2ccccc2)c(=O)n1NC(=O)CN1CCOCC1	none
Cc1ccccc1C(=O)NCCc1nnc(SCC(=O)Nc2nc(-c3ccccc3)cs2)n1C	BoNT-A LC inh2 inconclusive, Bead autofluor 20936
Cn1c(C(=O)NCc2cccnc2)cc2sc(Cl)cc21	Bead autofluor 20564
COC(=O)c1c(NC(=O)CN2CCOCC2)sc2c1CCC(C)C2 (stereo not drawn)	none
CCOc1ccccc1OCC(=O)NC1CCCCC1	none
N#Cc1c(N)n(-c2cccc(C(=O)O)c2)c2nc3ccccc3nc12	GDH-TPI inh 43, FBA Mtb inh active
Cc1ccc(C(=O)/C=C\C(=O)c2ccc(C)cc2)cc1	none
Cc1ccc(C(=O)Nc2c(C)n(C)n(-c3ccccc3)c2=O)cc1S(=O)(=O)N1CCOCC1	none
COc1ccc(C(=O)Cn2nnc(-c3ccccc3NC(=O)C(F)(F)F)n2)cc1	none
O=C(N/N=C/c1ccc(O)cc1O)C(=O)N/N=C/c1ccc(O)cc1O	GDH-TPI inh 41.3
Cc1ccsc1C(=O)NCCC(c1ccccc1)c1ccccc1	none
O=C(O)c1cccnc1SCC(=O)N1CCCCCC1	none
N/C(=N\OC(=O)c1ccc(Cl)cc1)c1ccccn1	BoNT-A LC inh2 inconclusive, Bead autofluor 21717
N#Cc1ccc(C(=O)Nc2nnc(-c3cccs3)o2)cc1	GDH-TPI inh 32.9
COc1ccc2oc3ccc(OC)cc3c(=O)c2c1	FBA Mtb inh 48.7
Cn1c(=O)c2c(ncn2CC(COCc2ccc(Cl)cc2)OCc2ccc(Cl)cc2)n(C)c1=O (stereo not drawn)	none
O=C(C1CCN(S(=O)(=O)N2CCOCC2)CC1)N1CCN(c2ccc(F)cc2)CC1	none
O=C1c2cccnc2C(=O)N1C1CCCCC1	Bead autofluor 21393
CCc1ccccc1OCC(=O)Nc1ccc(N2CCCC2)cc1C	Bead autofluor 23739
CC(=O)c1ccc(Nc2nc(C)cc(C)n2)cc1	BoNT-F LC inh inconclusive, GDH-TPI inh 33
Cc1ccc(C2N(C)c3ccccc3-c3nc4ccccc4n32)o1 (stereo not drawn)	FBA Mtb inh 183
CN(C)c1nc2n(c(=O)n1)C(C#N)CS2 (stereo not drawn)	Bead autofluor 16338
Cc1ccc(-n2c([S-])c(C(=O)NC(C)c3ccccc3)[n+]3ccccc23)cc1 (stereo not drawn)	none
CNC(=S)N1N=C(c2ccc(Br)cc2)CC1c1ccc(Br)cc1 (stereo not drawn)	Bead autofluor 21159
COc1cccc(CNC(=S)Nc2ccc3c(c2)c(=O)n(C)n3C)c1	none
Cc1ccc(-n2nc3c(=O)n(CCCC(=O)N4CCCCC4)nc(C)c3c2C)cc1	none
Cn1nc(C(F)(F)F)c(-c2cccc(C(F)(F)F)c2)c1NC(=O)c1ccco1	none
